High-throughput results deposited in PubChem BioAssay by National Center for Advancing Translational Sciences (NCATS).
Only some compounds are listed: those with a hit (about 19% of all), similar ones and a draw of the others.
TDP1 cell CPT – qHTS for Inhibitors of human tyrosyl-DNA phosphodiesterase 1 (TDP1): qHTS in cells in presence of CPT. chicken DT40 Tdp1-/-;hTDP1 cells + 20 nM CPT, ATP luminescence, 48 h. 420,000 tested, 12% active. AID 686979, 2013. Potency, µM (top dose mostly 46.2 µM), for the others: at the top dose activity change, negative = growth inhibition, most hits filed as inhibitors; also: potency is read from the fitted curve at half-maximal effect; % is scaled to controls: 0 for no effect and ±100 for the full control effect; nearly all actives have a fitted effect of over 55% in size
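Chicken DT40 Tdp1-/- cells stably complemented with human TDP1 were seeded at 400 cells/well in medium containing 20 nM camptothecin, exposed to pin-transferred compounds, and grown at 37 °C for at least 48 hr. Viability was read as ATP luminescence.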
IL-1B inflam inh – qHTS for Inhibitors of Inflammasome Signaling: IL-1-beta AlphaLISA Primary Screen. 360,000 tested, 4.7% active. THP-1 LPS/ATP IL-1B secretion, AlphaLISA, 16 h; stronger effect = lower value. activity change, % at 57.5 µM; in the data active = activity change below about -50%; inconclusive = mostly about -30% to -49%; also: % is scaled to controls: 0 for no effect and ±100 for the full control effect
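THP-1 cells pretreated 1 hr with compounds (up to 57.5 uM final), then stimulated with LPS (250 ng/mL final) plus ATP (1.25 mM final); secreted IL-1B measured by AlphaLISA after 16 hr, decreased signal indicating inhibition.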
S-ASM inh – Inhibitors of Secretory Acid Sphingomyelinase (S-ASM): qHTS; AID 504937, 2011; 340,000 tested, 0.006% active; placental ASM, HMU-PC fluorogenic substrate, 60 min; Potency, µM (highest dose often 57.5 µM), inactives show top-dose activity change, negative = inhibition, most hits filed as inhibitors; also: potency is read from the fitted curve at half-maximal effect
Target sequence (P17405 47-631 limits assumed): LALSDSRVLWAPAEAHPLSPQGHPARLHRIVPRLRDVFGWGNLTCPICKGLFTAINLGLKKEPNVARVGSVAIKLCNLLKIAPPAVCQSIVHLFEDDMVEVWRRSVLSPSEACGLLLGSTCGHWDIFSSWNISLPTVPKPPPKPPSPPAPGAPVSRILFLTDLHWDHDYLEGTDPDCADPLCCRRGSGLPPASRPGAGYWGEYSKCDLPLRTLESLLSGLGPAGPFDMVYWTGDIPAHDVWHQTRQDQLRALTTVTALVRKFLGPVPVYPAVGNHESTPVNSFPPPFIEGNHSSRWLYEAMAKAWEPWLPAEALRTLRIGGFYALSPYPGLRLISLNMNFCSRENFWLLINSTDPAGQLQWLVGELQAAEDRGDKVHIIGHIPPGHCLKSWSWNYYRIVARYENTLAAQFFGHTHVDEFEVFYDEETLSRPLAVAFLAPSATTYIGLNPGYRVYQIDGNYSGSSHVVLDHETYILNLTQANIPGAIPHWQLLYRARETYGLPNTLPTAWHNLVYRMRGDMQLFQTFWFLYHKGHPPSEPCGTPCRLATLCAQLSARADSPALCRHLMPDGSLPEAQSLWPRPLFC
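qHTS format. ASM enzyme prepared from human placenta hydrolyses the fluorogenic substrate HMU-PC0 (9 uM final) over 60 min at 37 °C after a 10 min compound preincubation.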
DT40 TDP1 no CPT – qHTS for Inhibitors of human tyrosyl-DNA phosphodiesterase 1 (TDP1): qHTS in cells in absence of CPT; DT40 Tdp1-/- hTDP1 cells, no CPT, ATP luminescence, 48 h; Potency, µM (series often up to 46.2 µM), inactives show top-dose activity change, negative = growth inhibition, usual class: inhibitors; 420,000 tested, 15% active; AID 686978, 2013; also: potency is read from the fitted curve at half-maximal effect; % is scaled to controls: 0 for no effect and ±100 for the full control effect; nearly all actives have a fitted effect of over 55% in size
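Cells were dispensed at 400 per well, compounds added by pin tool, plates incubated ≥48 hr at 37 °C, then CellTiter-Glo added for 30 min at room temperature before luminescence reading. Line: DT40 Tdp1-/- complemented with hTDP1; camptothecin omitted.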
TGFb SMAD3 inh – qHTS for Inhibitors of TGF-b. HepG2 CAGA-GFP TGF-b/SMAD3 reporter, GFP fluorescence, 18 h; TGF-beta stimulated, 500 pg/mL final. Potency, µM (titrated, usually from 46.1 µM), without a hit: top-dose activity, negative = inhibition, hits mostly inhibitors. 410,000 tested, 1.2% active. AID 588855, 2011; also: potency is read from the fitted curve at half-maximal effect; % is scaled to controls: 0 for no effect and ±100 for the full control effect; nearly all actives have a fitted effect of over 65% in size
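Inhibition was scored as loss of TGF-beta-induced (500 pg/mL final, 18 hours, 37 degrees C) GFP in HEPG2 cells carrying a CAGA-GFP reporter, in DMEM with 1% FBS. Well GFP was summed per cell; Activity was normalised to unstimulated and stimulated DMSO wells, then concentration-response fitting.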
HepG2 viability – qHTS for Inhibitors of TGF-b: Cytotox Counterscreen; HepG2 CAGA-GFP viability, ATP luminescence, 18 h; Potency, µM (doses to about 46.1 µM), inactives show top-dose activity change, negative = cytotoxicity, hits mostly cytotoxic; 410,000 tested, 0.76% active; AID 588856, 2011; also: potency is read from the fitted curve at half-maximal effect
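HepG2 CAGA-GFP cells (1000/well, DMEM with 1% FBS) received compound, then TGF-beta at 500 pg/mL final, and were incubated 18 hours at 37 degrees C. Viability was read by CellTiter-Glo luminescence. Media-only wells were set as complete cell-killing and DMSO as no toxicity.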
* hit, by the source's call; ? = inconclusive; . = not tested or not shown; [ ] = another dose, or the depositor's remark. Unless noted, calls follow the shape of the dose curve; as a rule, active = well fitted curve in the direction sought with a large enough effect; inconclusive = small, poorly fitted or top-dose-only effect, or another doubt; inactive = no such curve, though single readings can be large; an effect the other way counts as inactive or inconclusive.

SMILES	TDP1 cell CPT	IL-1B inflam inh	S-ASM inh	DT40 TDP1 no CPT	TGFb SMAD3 inh	HepG2 viability
CCN(CC)C(=O)/C(Cl)=C(\C)OP(=O)(OC)OC	-4%	.	.	-3%	.	.
C[C@@H]1CN([C@H](C)CO)C(=O)CCCn2nncc2CO[C@@H]1CN(C)C(=O)Oc1ccccc1	?	-19	.	-18%	2%	-7%
CCOc1ccc2c3c1O[C@H]1[C@@H](O)C=C[C@H]4[C@@H](C2)N(C)CC[C@@]341	-22%	.	.	?	.	.
COC(=O)c1ccc(CC(C(=O)c2ccccc2)N(C)C)cc1 (stereo unspecified)	?	0	0%	?	-3%	-1%
CC(C)(C)c1nc(N2CCN(C(=O)c3ccco3)CC2)c2nnn(Cc3ccccc3Cl)c2n1	?	-9	-7%	21µM*	?	-14%
c1ccc(-c2ccc(-c3[nH]ncc3CN3CCC(N4CCSCC4)CC3)cc2)cc1	?	-19	2%	?	-2%	-25%
CCOC(=O)c1c(C)[nH]c(C)c1S(=O)(=O)N1CCC(C(=O)N2CCN(c3ccc(Cl)cc3)CC2)CC1	?	.	.	?	-15%	-8%
c1cc(CN2CCC3(CCNCC3)CC2)ccn1	-1%	.	.	-2%	.	.
O=[N+]([O-])c1ccc(Oc2ccc(N=C=S)cc2)cc1	?	.	.	12µM*	.	.
CCCCCN(C)CCC(O)(P(=O)(O)O)P(=O)(O)O	4%	.	.	-12%	.	.
C#CCCC[C@@H]1OC(=O)CNC(=O)C([C@@H](C)CC)NC(=O)[C@@H]2CCCN2C(=O)C([C@@H](C)CC)OC(=O)[C@H](Cc2ccccc2)N(C)C(=O)[C@H](C(C)C)NC(=O)C1(C)C (stereo partly specified)	13µM*	-14	.	21µM*	?	-20%
Cc1cc(N(CCCl)CCCl)ccc1C=NNC(=O)c1cccnc1	10µM*	0	12%	?	-8%	-32%
Cc1nc2c(c(=O)[nH]1)C(c1ccccc1Cl)c1c(c3ccccc3oc1=O)O2 (stereo unspecified)	-4%	0	2%	?	-2%	-1%
CCOc1cc2c(cc1OCC)-n1cccc1C(c1ccccc1F)NC2 (stereo unspecified)	?	?	3%	18µM*	49%	-1%
CCC(c1nnnn1-c1ccc(OC)cc1)N1CCC(n2c(=O)[nH]c3ccccc32)CC1 (stereo unspecified)	?	-22	.	?	3%	2%
Cc1c(C(=O)NCCC2=CCCCC2)oc2ccc(S(=O)(=O)N3CCC4(CC3)OCCO4)cc12	18µM*	-66*	-2%	23µM*	-10%	-6%
COC(=O)C1=C(c2ccc(F)cc2OCc2ccccc2)C[C@@H]2CC[C@H]1N2C(=O)NC1CCCCC1	?	-21	3%	?	?	-10%
CSc1nc(N2CCN(C)CC2)c2ccccc2n1	11%	-4	6%	4%	0%	8%
C[C@H]1CN([C@@H](C)CO)C(=O)c2cccc(NC(=O)c3ccc(-c4nccs4)cc3)c2O[C@@H]1CN(C)C(=O)Nc1cccc2ccccc12	26µM*	0	-4%	15µM*	13%	-1%
CC(O)(CS(=O)(=O)c1ccccc1)C(=O)Nc1ccc(C(F)(F)F)cc1 (stereo unspecified)	-30%	13	-5%	-18%	-4%	-18%
NC(N)=N/N=C/c1cn(-c2ccccc2)nc1-c1cccs1	10µM*	-98*	-23%	10µM*	?	11µM*
CCc1ccc(N2C(=O)NC(=O)/C(=C/c3cccn3CCOc3ccc(C)cc3)C2=O)cc1	26µM*	-16	-6%	?	8%	7%
O=C(COc1ccccc1/C=C1/NC(=O)NC1=O)Nc1ccccc1	21µM*	25	10%	?	-2%	0%
O=C1NC(=O)C(=Cc2ccc3ccccc3c2)C(=O)N1	7%	?	1%	-2%	7%	-14%
CCC12CN3CCN(CC(C3)/C1=N/NC(=O)c1ccncc1)C2	2%	0	1%	-4%	1.1µM*	8%
SMILES	TDP1 cell CPT	IL-1B inflam inh	S-ASM inh	DT40 TDP1 no CPT	TGFb SMAD3 inh	HepG2 viability
Cc1c(C(=O)N2CCC3(CC2)OCCO3)oc2ccc(S(=O)(=O)N3CCOCC3)cc12	-24%	0	1%	-2%	-1%	-17%
NC(=O)c1ncn([C@@H]2O[C@H](CO)[C@@H](O)[C@H]2O)n1	1.5µM*	-10	2%	1µM*	10%	0%
CN1CCc2nc(SCc3ccccc3Br)c(C#N)cc2C1	?	-17	44%	18µM*	?	-27%
Clc1cccc(NC2=NCCS2)c1	-2%	0	.	-20%	-6%	-8%
O=C(NC(=O)c1c(F)cccc1F)Nc1ccc(Cl)c(Oc2ncc(C(F)(F)F)cc2Cl)c1	10%	.	.	-20%	.	.
CC1CN(c2ccccn2)C(C)CN1C(=O)C(O)(c1ccccc1)c1ccccc1 (stereo unspecified)	29µM*	4	2%	23µM*	-2%	11%
CC[C@@]1(C(=O)OC)N[C@H](CN(C)C(=O)Nc2ccc(C(F)(F)F)cc2)[C@@H]2C(=O)N(Cc3ccccc3)C(=O)[C@@H]21	?	-19	-7%	?	-7%	-2%
CC(=O)C1=C(O)[C@@H]2[C@@H]3c4c[nH]c5cccc(c45)C[C@@H]3C(C)(C)N2C1=O	6.7µM*	.	.	4.2µM*	.	.
CCCOc1ccc(C(=O)CCC(=O)NNC(=O)c2ccncc2)cc1	7%	13	-3%	8%	?	6%
Cc1ccc(Cl)cc1N1CCN(C(=O)C2CCN(S(=O)(=O)c3ccc4c(c3)oc(=O)n4C)CC2)CC1	1.2µM*	.	.	0.73µM*	0%	-14%
C#CCN(C)C(C)Cc1ccccc1 (stereo unspecified)	?	-15	3%	3.7µM*	3%	-24%
COC(=O)C1=C(c2cccc(OCc3ccccc3)c2)C[C@@H]2CC[C@H]1N2C(=O)NCCCOC(C)C	21µM*	?	4%	18µM*	?	-6%
